Experimental findings from the supplement of paper PMC10681739 are described below.

Experiment [1] has as its target T1, ETS1 (UniProt P14921).
T1 sequence: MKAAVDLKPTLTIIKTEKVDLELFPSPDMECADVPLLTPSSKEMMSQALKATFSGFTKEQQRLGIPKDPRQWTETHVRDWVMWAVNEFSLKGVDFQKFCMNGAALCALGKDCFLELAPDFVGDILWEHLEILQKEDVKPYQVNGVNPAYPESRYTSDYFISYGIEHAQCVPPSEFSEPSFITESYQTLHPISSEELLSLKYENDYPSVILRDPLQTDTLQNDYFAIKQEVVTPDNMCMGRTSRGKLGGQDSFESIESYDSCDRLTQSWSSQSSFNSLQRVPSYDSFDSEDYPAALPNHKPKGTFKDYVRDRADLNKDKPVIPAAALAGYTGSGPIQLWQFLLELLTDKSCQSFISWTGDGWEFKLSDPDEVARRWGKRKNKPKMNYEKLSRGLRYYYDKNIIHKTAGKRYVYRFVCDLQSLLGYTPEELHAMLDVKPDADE
The experiment in a line: ETS1 binding intensity (PBM fluorescence), ETS1 alone (arbitrary fluorescence units); higher = stronger binding. The following applies: ETS1 concentration 1 nM; RUNX1 concentration 0 nM.

In experiment [2] the target is RUNX1 (UniProt Q01196). The experiment in a line: RUNX1 binding intensity (PBM fluorescence), RUNX1 alone (arbitrary fluorescence units); higher = stronger binding. The following applies: RUNX1 concentration 2 nM; ETS1 concentration 0 nM. As to the method:
(§1)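 Cooperative gcPBM on 36-bp genomic probes with neighbouring ETS1 and RUNX1 sites. Recombinant human RUNX1 (2 nM) was incubated alone or with ETS1 (25 nM) and detected with anti-RUNX1 antibody plus Alexa488 secondary. Values are medians over 4 replicate spots; the RUNX1+ETS1 data were normalised to the RUNX1-only data. The probes sit in constant array flanks that are not printed.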

Experiment [3] deals with T1, ETS1. The experiment in a line: ETS1 binding intensity (PBM fluorescence) in presence of RUNX1, normalised to ETS1-only experiment (arbitrary fluorescence units); higher = stronger binding. The following applies: ETS1 concentration 1 nM; RUNX1 concentration 25 nM.
In experiment [4] the target is RUNX1 (UniProt Q01196). The experiment can be described thus: RUNX1 binding intensity (PBM fluorescence) in presence of ETS1, normalised to RUNX1-only experiment (arbitrary fluorescence units); higher = stronger binding. The following applies: RUNX1 concentration 2 nM; ETS1 concentration 25 nM. As to the method: as §1
Sequence of RUNX1 (Q01196 whole entry): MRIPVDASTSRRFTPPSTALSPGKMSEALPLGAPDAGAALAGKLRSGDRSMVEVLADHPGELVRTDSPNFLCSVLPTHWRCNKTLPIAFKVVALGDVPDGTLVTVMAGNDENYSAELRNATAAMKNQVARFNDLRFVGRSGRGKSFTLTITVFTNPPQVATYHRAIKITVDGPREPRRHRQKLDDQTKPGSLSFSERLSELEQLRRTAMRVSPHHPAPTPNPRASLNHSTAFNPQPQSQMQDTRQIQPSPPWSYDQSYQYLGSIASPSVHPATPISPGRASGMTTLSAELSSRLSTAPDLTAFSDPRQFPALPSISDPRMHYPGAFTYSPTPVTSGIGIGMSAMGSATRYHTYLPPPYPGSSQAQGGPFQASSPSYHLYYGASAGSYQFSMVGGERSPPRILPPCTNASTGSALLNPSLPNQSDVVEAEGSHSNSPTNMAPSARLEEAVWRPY
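Wherever RUNX1 binding intensity (PBM fluorescence) in presence of ETS1, normalised to RUNX1-only experiment is given: Full-length recombinant human ETS1 or RUNX1 bound to double-stranded 36-bp genomic probes on microarrays, detected by protein-specific primary antibody and Alexa488 secondary, spot fluorescence as median of four replicate spots.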
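Wherever RUNX1 binding intensity (PBM fluorescence), RUNX1 alone is given: Full-length recombinant human RUNX1 bound to double-stranded 36-bp genomic probes on a high-density microarray, scored as Alexa488 fluorescence per spot via anti-RUNX1 antibody, median of four replicate spots.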

TCCCCACACTTCCGGCCCCGCCCGCACAGCCGCACC: the ETS1 binding intensity with ETS1 [1] is 3270; with ETS1 [3], 4360. The RUNX1 binding intensity with RUNX1 [2] was 1130; with RUNX1 [4], 5780.
For CGGCTGGCAGGAAGTGGCCACTTGAACCGCAGATGC, in that order: 4480, 23300, 1190 and 3880.
As to TACCTACATCCTGCCACCACCCGAGGGGACCGCAAG, the ETS1 binding intensity came to 496 with ETS1 [1] and 974 with ETS1 [3]. The RUNX1 binding intensity with RUNX1 [2] came to 1050; with RUNX1 [4], 2810.
Take CAACAACCGGAAGTGGGGCGGGCCGCAGTACCCGCC: the ETS1 binding intensity was 14900 with ETS1 [1] and 15800 with ETS1 [3]. Besides, the RUNX1 binding intensity with RUNX1 [2] worked out at 701; in the experiment with RUNX1 [4] it was 3010.
In the same order, the values of CTCGTGCGTCACTTCCGCCCCGCAGACCCGCCCACT are 2410, 2940, 1050 and 2420.
In the case of ATGTCCCCAGGAGGATGTGGTGTGTCCACAGGAGGA, the ETS1 binding intensity was determined as 759 in the experiment with ETS1 [1] and 1650 with ETS1 [3]. Moreover, the RUNX1 binding intensity turned out to be 742 with RUNX1 [2] and 875 with RUNX1 [4].
In the same order, the values of AAAGAGGAAATCACGTACCCGAAAACCACATGCACA are 530, 1370, 1010 and 928.
For CTCTTCAGCAGGAAATGATGTGGTAAAACAGGGTTA, in that order: 3000, 10100, 856 and 1390.
For GCGACCCGACCCGGCGGAAACCACCTCGACAGCCTC, in that order: 915, 1000, 953 and 941.
As to TCTGGGGGAGGGGAAGGATGTGGTTTGCAGAGCGGA, the ETS1 binding intensity with ETS1 [1] is 873; with ETS1 [3], 5630. Moreover, the results for the RUNX1 binding intensity with RUNX1 [2] and with RUNX1 [4] were 1020 and 1470, respectively.
For ACCCTACTTCCGTTGCTGTGTTGCGGAGGTGACCTA, in that order: 1210, 1240, 844 and 1700.
For the sequence GGACCGGAAGTTAAGGCGTTCGCGGCGTGTGGTAAG, the ETS1 binding intensity in the experiment with ETS1 [1] was 8560; with ETS1 [3] it was 11800. Besides, the figures for the RUNX1 binding intensity with RUNX1 [2] and in the experiment with RUNX1 [4] were 626 and 1560, respectively.
On to AGCTGCTGTTTTCCGGCTGCGGCACTGGATGAAGGA, for which the ETS1 binding intensity is 498 with ETS1 [1] and 422 with ETS1 [3]. The RUNX1 binding intensity with RUNX1 [2] worked out at 711; in the experiment with RUNX1 [4], 1350.
Turning to GGTCAGGTGGGCGTTTCCTGTGGGCGTCTCCAACTC, the ETS1 binding intensity with ETS1 [1] worked out at 1240; in the experiment with ETS1 [3], 1230. The RUNX1 binding intensity with RUNX1 [2] was determined as 770; with RUNX1 [4] it was 1240.
